In PubChem BioAssay (NCI):
About 79,000 compounds went through this panel and 15% of them were active in at least one assay; those are over-represented in the sample as a whole. Active and inactive are the calls of the source. Cut-off read from the data, not from the text of the source: active = growth inhibition above about 70%; inactive = the rest.

How the values were obtained:
[1] = NCI Yeast Anticancer Drug Screen. Data for the rad50 strain (AID 155);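 note: 0% = growth of vehicle-only cultures of the same strain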; details: S. cerevisiae rad50 strain growth inhibition; at 50.0 µM; hits give high values
Procedure, shortened: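 Yeast carrying a defined DNA repair defect were exposed to test compounds, and growth was compared with vehicle-treated controls to give percent inhibition.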

[2] = NCI Yeast Anticancer Drug Screen. Data for the mec2-1 strain (AID 157); details: S. cerevisiae mec2-1 strain, at 50.0 µM, hits give high values
Procedure, shortened: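 Test agents were screened against the mec2-1 yeast strain, with defined DNA repair or cell cycle alteration. Growth was scored as inhibition against vehicle-only controls.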

[3] = NCI Yeast Anticancer Drug Screen. Data for the sgs1 mgt1 strain (AID 161);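 note: 0% = growth of cultures given vehicle only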; details: S. cerevisiae sgs1 mgt1 strain, at 50.0 µM, hits give high values
Procedure, shortened: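 Inhibition of yeast growth, normalised to vehicle-treated controls, is reported for a strain bearing genetic alterations in DNA damage repair.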

[4] = NCI Yeast Anticancer Drug Screen. Data for the cln2 rad14 strain (AID 165);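 note: 0% = growth equal to vehicle treated cultures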; details: S. cerevisiae cln2 rad14 strain, at 50.0 µM, hits give high values
Procedure, shortened: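 Growth of compound-exposed yeast (cln2 rad14 genotype) measured and expressed as inhibition relative to vehicle.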

[5] = NCI Yeast Anticancer Drug Screen. Data for the bub3 strain (AID 167); details: S. cerevisiae bub3 mutant strain, at 50.0 µM, hits give high values
Procedure, shortened: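 Compounds were applied to a genetically altered yeast strain carrying a cell-cycle control defect. Growth inhibition was scored against vehicle-treated controls.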

[6] = NCI Yeast Anticancer Drug Screen. Data for the mlh1 rad18 strain (AID 175); details: S. cerevisiae mlh1 rad18 strain growth inhibition; at 50.0 µM; hits give high values
Procedure, shortened: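 In this whole-cell yeast screen, a strain with altered DNA damage repair is challenged with compound, and its growth is measured against matched vehicle-treated controls.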

Measured: growth inhibition

O=COCCCCCc1ccccc1
inactive: [1] -10.6% | [2] -5.05% | [3] -2.55% | [4] 8.6% | [5] -6.45% | [6] -11%

Clc1ncc(-c2ccccc2)nc1Cl
inactive: [1] 49.5% | [2] 11.4% | [3] 0.6% | [4] 1.25% | [5] 1.75% | [6] 14.9%

C=CCC(OC(=O)CC)c1ccc2c(c1)OCO2 (stereo not drawn)
inactive: [1] 7.3% | [2] -11.6% | [3] 5% | [4] 4.05% | [5] 9.3% | [6] -11.9%

N#CC[N+]1(Cc2ccccn2)CCCC1
inactive: [1] -4.5% | [2] -2.05% | [3] -13.8% | [4] 6.4% | [5] -2.5% | [6] -7.8%

Nc1ccc(CCCCOc2ccccc2)cc1
active: [1] 98.6% | [2] 99% | [3] 98.5% | [4] 98.5% | [5] 99% | [6] 98.4%

Cc1ccc(N=C2N=C(N3CC(C)OC(C)C3)c3ccccc32)cc1 (stereo not drawn)
inactive: [1] -12.9% | [2] -22.9% | [3] -15.6% | [4] -7.8% | [5] 0% | [6] -21.4%

CC(C)CCCC(C)C1CCC2C3CCC4=CCCCC4(C)C3CCC12C (stereo not drawn)
inactive: [1] 4.6% | [2] 33% | [3] 27.8% | [4] 33.1% | [5] 2.45% | [6] 50.7%

CNC(=O)OCc1nc(N=[N+]=[N-])n(C)c1COC(=O)NC
inactive: [1] -16.9% | [2] -19.1% | [3] -3.65% | [4] -31.4% | [5] 2.2% | [6] -24.4%

Nc1ccccc1C(=O)/C=C/c1c(O)ccc2ccccc12
inactive: [1] 29.6% | [2] 9.5% | [3] 10.2% | [4] 15.9% | [5] 21.1% | [6] 34.3%

C=CCn1c(=O)c(C(=O)Nc2nc(C34CC5CC(CC(C5)C3)C4)cs2)c(O)c2ccccc21
inactive: [1] -22.7% | [2] -4.6% | [3] -14.1% | [4] 4.4% | [5] 4.5% | [6] -19.1%

C[C@@]1(N2C(=O)OC(c3ccccc3)C2=O)C(=O)N2CCS[C@@]21c1ccccc1 (stereo partly drawn)
inactive: [1] 4.2% | [2] 2.6% | [3] 11.8% | [4] 11.3% | [5] 5.85% | [6] 1.25%

CC(=O)Oc1ccc(C(C)(C)C)cc1C
inactive: [1] 6.05% | [2] -10.1% | [3] -9.45% | [4] -6.85% | [5] 0.35% | [6] -21.1%

O=C(/C=C/c1ccc2c(c1)OCO2)NCc1ccco1
inactive: [1] 53.5% | [2] 8.7% | [3] -19.6% | [4] -5.8% | [5] -14.4% | [6] -34.9%

Cc1cc2nccnc2cc1C
inactive: [1] -48.8% | [2] -65.8% | [3] -31.4% | [4] -3.4% | [5] -65.5% | [6] -23.2%

C=C(Br)CNC(=O)Nc1ccc(Cl)c(Cl)c1
inactive: [1] -0.3% | [2] 16.1% | [3] 21.4% | [4] 5.7% | [5] 22.6% | [6] -86.2%

N#Cc1cc([N+](=O)[O-])ccc1NC(=O)/C(=N\NC(=O)c1ccncc1)C(c1cnc2ccc([N+](=O)[O-])cc2n1)[N+](=O)[O-] (stereo not drawn)
inactive: [1] 8.6% | [2] 11.4% | [3] -11.1% | [4] -16.1% | [5] 25.4% | [6] 2.75%

CC(C)(C)C(=O)/C=C(\OB(F)F)C(C)(C)C
inactive: [1] 2.25% | [2] -5.2% | [3] -9.15% | [4] 26.9% | [5] -15.8% | [6] 5.25%

CCC(Cc1ccccc1)C1=NC(C)(C)CC(C)O1 (stereo not drawn)
inactive: [1] 1.2% | [2] 3.95% | [3] -5.25% | [4] -20.6% | [5] -1.4% | [6] 25.4%

C#Cc1cccc(N=Cc2cc(Br)cc(OC)c2O)c1
inactive: [1] -23.4% | [2] -6.7% | [3] 1.3% | [4] 4.8% | [5] 5% | [6] 3.95%

Cc1cc2c(c3ccccc13)C(O)c1ccccc1-2 (stereo not drawn)
inactive: [1] -7.85% | [2] 5.95% | [3] 1.5% | [4] -15.4% | [5] 3.85% | [6] -9.25%

CNC(=O)NCCCC(NC(C)=O)C(=O)NCc1ccccc1 (stereo not drawn)
inactive: [1] -19% | [2] -16.7% | [3] -16.2% | [4] 6.4% | [5] -12.5% | [6] 4.7%

Cc1ccc(S(=O)CC(CF)OCn2cc(C)c(=O)[nH]c2=O)cc1 (stereo not drawn)
inactive: [1] 1.6% | [2] 6.65% | [3] -42.6% | [4] 10.2% | [5] -16.1% | [6] -53%

O=C(Sc1ccccn1)c1ccccc1
inactive: [1] 4.15% | [2] -14.3% | [3] -18.4% | [4] -8.05% | [5] -21.6% | [6] -37.1%

CC(=O)Nc1cc(CN2CCCCC2)c(O)c2ncccc12
inactive: [1] -8.65% | [2] -21.4% | [3] -38.3% | [4] -36% | [5] -35.1% | [6] -8.05%

O=C1c2cccnc2C(=O)C2CC3=C(CCCC3)CC12 (stereo not drawn)
active: [1] 97.9% | [2] 97.4% | [3] 96.9% | [4] 88.2% | [5] 97.4% | [6] 98.5%

CC(=O)N1c2ccccc2C23CCN4CC5=CCOC(O)C(C5CC42)C13 (stereo not drawn)
inactive: [1] -20.1% | [2] -21.4% | [3] -18.6% | [4] -6.55% | [5] -13.9% | [6] -62.4%

NC(CCNCCc1ccccc1)CNCCc1ccccc1 (stereo not drawn)
inactive: [1] 29.7% | [2] -11.6% | [3] 10.9% | [4] -2.85% | [5] -6.5% | [6] -7.15%

O=C1NC(Cc2c[nH]c3ccccc23)C(=O)N2CCCC12 (stereo not drawn)
inactive: [1] -4.85% | [2] 1% | [3] -7% | [4] -6.5% | [5] -6.3% | [6] 8.85%

COc1ccc(/C=C/C(=O)c2ccc(Cl)s2)cc1
inactive: [1] -18.2% | [2] -4.75% | [3] -5.8% | [4] -34.3% | [5] 20.4% | [6] -4.5%

O=C(c1ccco1)N(C(=S)N1CCN(c2ccccc2)CC1)c1ccccc1
inactive: [1] -79.7% | [2] -24.4% | [3] -35.5% | [4] -4.4% | [5] -18.1% | [6] -35.2%

COc1cc(CCNC2=CC(=O)c3ncccc3C2=O)ccc1O
inactive: [1] 31.6% | [2] 34% | [3] -8.25% | [4] 4.95% | [5] 5.8% | [6] 14.3%

CCCNN(CCC)C(N)=O
inactive: [1] 0.6% | [2] 13.7% | [3] -5.75% | [4] 2.75% | [5] 24.1% | [6] -7.25%

COC(=O)/C(C#N)=C/c1ccc2c(c1)OCO2
inactive: [1] 12.4% | [2] 7.65% | [3] 16.1% | [4] 11.2% | [5] 35.9% | [6] 28.2%

O=C(NCCCN(CCCCN(CCCNC(=O)C(F)(F)F)Cc1ccc2ccccc2c1)Cc1ccc2ccccc2c1)C(F)(F)F
active: [1] 83.4% | [2] 87.3% | [3] 88.5% | [4] 88.2% | [5] 87% | [6] 92.5%

C=C(CO)[C@H]1Oc2ccc(C(C)=O)cc2[C@@H]1O
inactive: [1] -16.1% | [2] -10.1% | [3] -24.6% | [4] 6.85% | [5] -10.7% | [6] -12.5%

c1ccc2c(-c3c[nH]c4ccccc34)c[nH]c2c1
inactive: [1] 16.8% | [2] -1.5% | [3] -3.05% | [4] -27.2% | [5] -8.75% | [6] 15.3%

O=c1cnn(C2OC(CO)C(O)C2O)c(=S)[nH]1 (stereo not drawn)
inactive: [1] -4.45% | [2] -1.45% | [3] 28.6% | [4] 1.25% | [5] 26.1% | [6] -96.5%

FC(F)(F)c1cccc(-c2nc3nc(Cl)c(Cl)nc3[nH]2)c1
inactive: [1] 15.1% | [2] -2% | [3] -5.7% | [4] -15.7% | [5] 18.4% | [6] 26.3%
